The list is not random: actives were taken first. Their share in the collection is about 7.5%.
ELG1 genotoxic = qHTS screen for small molecules that induce genotoxicity in human embryonic kidney (HEK293T) cells expressing luciferase-tagged ELG1; Potency, µM (top dose mostly 46 µM), hits mostly activators; actives 1.3% (n = 330,000); HEK293T ELG1-luciferase reporter, luminescence, 16 h; AID 504466, 2011; further: nearly all actives have a fitted effect of over 60% in size
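Genotoxicity was scored as increased ELG1-luciferase reporter signal, measured by ONE-Glo luminescence (30 min, room temperature). Compound or vehicle exposure of the HEK293T reporter cells lasted 16 hr at 37°C.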
Rab9 promoter act = qHTS Assay for Rab9 Promoter Activators; Huh7 Rab9 promoter-luciferase reporter, luminescence, 24 h; Potency, µM (highest dose often 9.22 µM), hits mostly activators; actives 2.8% (n = 320,000); further: nearly all actives have a fitted effect of over 60% in size
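Stable Rab9-luc Huh7, 1500 cells/well, 2 h settle; cmpd in DMSO, 24 h, 37 °C/5% CO2; luciferase reagent 10 min RT; luminescence.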
FLuc modulator = qHTS profiling assay for firefly luciferase inhibitor/activator using purifed enzyme and Km concentrations of substrates (counterscreen for miR-21 project); purified FLuc, Km substrates, luminescence inhibition; Luciferin 4-monooxygenase (Photinus pyralis), P08659; actives 6.9% (n = 360,000); Potency, µM (top dose mostly 57.5 µM), most hits filed as inhibitors; AID 588342, 2011; further: nearly all actives have a fitted effect of over 55% in size
Target sequence (P08659 whole entry, looked up): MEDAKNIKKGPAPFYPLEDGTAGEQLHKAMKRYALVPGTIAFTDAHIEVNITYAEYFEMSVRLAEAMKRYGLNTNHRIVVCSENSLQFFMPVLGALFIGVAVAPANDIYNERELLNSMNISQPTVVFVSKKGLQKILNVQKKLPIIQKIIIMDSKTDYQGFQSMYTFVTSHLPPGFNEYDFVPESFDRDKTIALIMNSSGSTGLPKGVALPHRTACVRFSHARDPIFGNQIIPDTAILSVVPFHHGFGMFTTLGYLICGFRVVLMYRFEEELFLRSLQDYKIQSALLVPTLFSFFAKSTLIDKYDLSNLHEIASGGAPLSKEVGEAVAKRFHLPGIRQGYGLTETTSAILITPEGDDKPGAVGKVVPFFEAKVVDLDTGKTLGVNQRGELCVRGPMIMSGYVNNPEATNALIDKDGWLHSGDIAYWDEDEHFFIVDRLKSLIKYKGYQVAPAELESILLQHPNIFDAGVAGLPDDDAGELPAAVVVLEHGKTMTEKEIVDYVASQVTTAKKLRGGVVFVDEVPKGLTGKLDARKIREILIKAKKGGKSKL
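Purified P. pyralis luciferase (10nM final) with 10uM D-luciferin and 10uM ATP (Km levels) in 50mM Tris acetate pH 7.5, 10mM Mg acetate, 0.01% Tween-20, 0.05% BSA; qHTS 6-point titration, ~60 µM downward; luminescence read.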
NPC1 promoter act = qHTS Assay for NPC1 Promoter Activators; Potency, µM (doses to about 9.22 µM), hits mostly activators; Huh7 NPC1 promoter luciferase reporter, 24 h; AID 485313, 2010; actives 2.4% (n = 320,000); further: nearly all actives have a fitted effect of over 60% in size
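Huh7 cells stably carrying NPC1 promoter–luciferase, plated in Opti-MEM with 10% FBS for 2 h, were exposed to compound in DMSO for 24 h at 37 °C; luciferase reagent was added for 10 min and luminescence read.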
SMN2 splice enh = qHTS Assay for Enhancers of SMN2 Splice Variant Expression. HEK293 SMN2-luciferase splicing reporter, luminescence, 30-36 h. Potency, µM (doses to about 46.1 µM), hits mostly activators. actives 2.8% (n = 210,000); further: nearly all actives have a fitted effect of over 55% in size
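HEK293 cells carry an SMN2 […]–luciferase reporter in which exon 7 inclusion puts luciferase in frame. Cells were plated 10-12 h before compound addition, then incubated 30-36 h at 37C. ONE-Glo luminescence was read; sodium butyrate at 4.5 mM final served as control.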
KinaseGlo FLuc = Counterscreen for Luciferase (Kinase-Glo TM) Inhibition. actives 0.28% (n = 200,000). Luciferin 4-monooxygenase (Photuris pensylvanica), Q27757. AID 1379, 2008. Kinase-Glo luciferase, ATP luminescence, 8 min. Potency, µM (top dose mostly 38.3 µM), actives largely listed as inhibitors; further: nearly all actives have a fitted effect of over 60% in size
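Recombinant Kinase-Glo luciferase, 10 uM ATP (linear range), luciferin; imidazole pH 7.2 / KCl / MgCl2 / Tween / BSA buffer; 8 min RT; luminescence.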
Numbers stand for hits; . = inactive; ? = inconclusive; / = not tested or not shown. The call rests on the fitted dose curve; in most records, active means well fitted curve in the direction sought with a large enough effect; inconclusive means small, poorly fitted or top-dose-only effect, or another doubt; inactive means no such curve, though single readings can be large; an effect the other way counts as inactive or inconclusive.

SMILES	ELG1 genotoxic	Rab9 promoter act	FLuc modulator	NPC1 promoter act	SMN2 splice enh	KinaseGlo FLuc
CN(C)c1ccc(/C=N/NC(=O)c2ccc(NC(=O)c3ccccc3)cc2)cc1	.	.	.	.	/	/
Cn1cccc1/C=N/NC(=O)c1cccnc1	.	.	?	.	.	.
COc1ccc2cc(/C(C)=N/NC(=O)C3CC3)ccc2c1	18.3µM	2.82µM	2.39µM	2.51µM	15.8µM	.
COc1ccc(C(=O)Nc2ccc(N3CCOCC3)cc2)cc1OC	.	.	23.9µM	.	.	?
Cc1ccc(C)c(-c2nnc(NC(=O)c3ccco3)o2)c1	.	.	15.1µM	.	/	/
O=C(Nc1ccccc1C(=O)O)c1ccc2ccccc2n1	?	?	6µM	?	?	.
O=C(O)c1ccc(Nc2nc(-c3cccnc3)cs2)cc1O	.	.	12µM	.	/	/
COc1ccc2nc(NC(=O)CN3C(=O)NC4(CCCC4)C3=O)sc2c1	.	.	12µM	.	/	/
CCOc1ccc(-c2nc(=S)[nH][nH]2)cc1	?	?	15.1µM	.	?	.
Cn1cc(CNC(=O)c2cc(-c3ccc(Br)cc3)nc3ccccc23)cn1	.	.	?	.	/	/
CC(C)COc1ccc(-c2nnn(CC(=O)N3CCCC3)n2)cc1	?	.	12µM	.	.	.
Oc1ccccc1C1=Nc2nc3ccccc3n2C(c2ccccc2)C1 (stereo not drawn)	?	.	10.7µM	.	.	.
C#Cc1cccc(NC(=O)c2ccc(Cl)cc2Cl)c1	16µM	1.1µM	2.7µM	1.8µM	/	/
Cc1cc(C(=O)Nc2ccc3c(c2)OCO3)cs1	7.3µM	1.3µM	4.8µM	1.8µM	13µM	?
Oc1cccc(Oc2ncc(C(F)(F)F)cc2Cl)c1	.	?	.	.	.	.
Cc1cc(=O)oc2cc(O[C@@H]3O[C@H](C(=O)O)[C@@H](O)[C@H](O)[C@H]3O)ccc12	/	/	/	/	/	.
CCN(CC1CCCO1)C(=O)CCc1nnc(CCc2ccccc2OC)o1 (stereo not drawn)	.	.	.	.	/	/
Cc1ccc(NC(=O)COc2ccc(Br)cc2C)cc1	?	.	9.5µM	.	.	.
CCOC(=O)c1cc(=O)n2[nH]c(-c3ccc(C)cc3)cc2n1	?	.	13.5µM	.	?	.
CC(C)(C)n1cnc2cc(NCc3cccs3)ccc21	.	?	12µM	?	8.91µM	.
O=C(/C=C/Nc1ccccc1)c1ccc(Cl)cc1Cl	0.92µM	0.5µM	0.38µM	0.35µM	/	/
CN(C(=O)c1ccco1)c1nnc(C23CC4CC(CC(C4)C2)C3)s1	?	?	9.5µM	?	16µM	.
COc1cc(OC)c2c(OC)c(-c3ccc4c(c3)OCO4)c(=O)oc2c1	/	/	/	/	?	.
CSc1ccccc1NC(=O)CO/N=C(\C)c1cc2ccccc2o1	.	.	?	.	.	.
O=C(Nc1nnc(-c2ccccc2Cl)o1)c1ccco1	?	.	6.01µM	.	?	.
SMILES	ELG1 genotoxic	Rab9 promoter act	FLuc modulator	NPC1 promoter act	SMN2 splice enh	KinaseGlo FLuc
O=C(Nc1cc(Br)c(O)c(Br)c1)c1cccc(NC(=O)c2ccco2)c1	.	.	11µM	.	/	/
C=CCOc1cccc(C(=O)/C=C2/C(=O)Nc3ccccc32)c1	.	.	7.6µM	.	/	/
CCOc1ccccc1OCC(=O)Nc1cccc(S(=O)(=O)N2CCCCCC2)c1	.	.	.	.	/	/
Cc1cc(C)c2nc(N3CCN(C(=O)c4ccco4)CC3)sc2c1	.	?	16.9µM	.	/	/
CCOC(=O)Cn1c(=O)n(CC2CCCO2)c2nc(-c3ccccc3F)nc(C(N)=O)c21 (stereo not drawn)	/	/	.	/	/	/
CCc1ccccc1NC(=O)c1nnn(-c2ccc(F)cc2)c1C	/	/	12µM	/	.	/
O=C(CCN=C1NS(=O)(=O)c2ccccc21)OCc1cccc(Cl)c1	.	.	.	.	/	/
CC(C)c1ccc(Cc2cn3cc(-c4cc5ccccc5oc4=O)nc3s2)cc1	/	/	.	/	.	/
CC(C)=CC(=O)Nc1ccc(Br)cc1	3.66µM	1.41µM	4.78µM	2.51µM	12.6µM	.
CCCCCOC(=O)c1ccc(NC(=O)c2cccc(NC(=O)c3ccccc3C(=O)O)c2)cc1	.	.	19µM	.	/	/
Cc1cccc2nc(CSCc3ccco3)cn12	?	2.24µM	7.57µM	1.12µM	11.2µM	.
CN(C(=O)COC(=O)c1ccc2ccccc2n1)c1ccccc1	.	/	/	/	/	/
CCOC(=O)c1ccc(NC(=O)c2csc3c2CCCC3)cc1	/	/	?	/	.	/
CC(=O)Nc1ccc(S(=O)(=O)NCCC(=O)OC(C)C(=O)NC2(C#N)CCCCC2)cc1 (stereo not drawn)	.	.	/	.	/	/
O=C1OC(/C=C/c2ccc(Cl)cc2Cl)=NC/1=C\c1cccs1	.	.	?	.	.	.
COc1ccccc1NC(=O)c1cccc(NC(=O)c2ccco2)c1	.	.	?	.	.	.
CCN1CCN(Cc2c(O)ccc3oc(C)c(C(=O)Nc4cccc(Cl)c4C)c23)CC1	/	/	.	/	.	/
Cc1c(Cl)cccc1Nc1nc(N)nc(CSc2ncccn2)n1	16.4µM	?	?	.	.	.
Cc1cc(/C=C2\SC(=S)NC2=O)c(C)n1C1CC1	.	?	6.7µM	?	.	.
COCCN=C1NN=C(c2cc(C)n(CC3CCCO3)c2C)CS1 (stereo not drawn)	.	?	?	.	.	.
Cc1ccc2oc(-c3ccc(C)c(NC(=O)c4ccc5c(c4)OCCO5)c3)nc2c1	/	/	.	/	.	/
COc1ccc(C2NS(=O)(=O)OCC2C)cc1 (stereo not drawn)	.	.	.	.	/	/
Cc1ccc(C)c(N2CCN(c3ncnc4c3cnn4-c3ccccc3)CC2)c1	.	.	.	.	.	.
Cc1cccc(-c2noc(CSc3ccccc3)n2)c1	?	3.5µM	9.5µM	2.5µM	?	.
Cc1c(OCC(=O)N(C)C)ccc2c3c(c(=O)oc12)CCCCC3	.	.	.	.	.	.
CCN(c1cccc(C)c1)S(=O)(=O)c1ccc(O)c(C(=O)O)c1	/	/	/	/	/	.
O=C(CSc1nnc(NC(=O)c2ccco2)s1)Nc1ccccc1Br	.	.	.	.	/	/
C/C(=N/OC(=O)CC(C)C)c1cc(-c2ccc(Cl)cc2)no1	?	2.82µM	?	?	17.8µM	.
CC(C)(C)c1ccc(C(=O)NCCOc2ccccc2F)cc1	0.73µM	?	0.27µM	.	/	/

Assay outcomes as filed in PubChem BioAssay.
